Peg3 promoter: reduces Peg3 promoter-driven luciferase expression in HeLa; 1.7% of 360,000 active; inhibition, % at 20 µM; HeLa PEG-Prom luciferase reporter, luminescence, overnight; AID 588405;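 active = inhibition of at least 50% at 20 µM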
EWS-Fli inh: inhibitors of EWS/Fli oncoprotein transcriptional activity; A673 NR0B1-luciferase reporter, viability-normalised; inhibition, % at 12.6 µM; 0.67% of 350,000 active;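 active = mean inhibition of at least 50% after viability correction, with every replicate also passing that limit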;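 note: firefly luciferase signal divided by Alamar Blue viability fluorescence both relative to DMSO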
ABHD5-PLIN5 inh: inhibitors of human ABHD5-perilipin-5 interaction | inhibition, % at 4 µM | 0.78% of 360,000 active | Split G. princeps luciferase complementation, luminescence, 4 h | AID 602281 | Q00G26+Q8WTS1;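 active = inhibition above the mean inhibition across every tested compound plus 3 SD, cut at about 22% in these data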;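 note: 0% = DMSO only wells and the 100% control is not disclosed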
Target sequence (Q00G26 whole entry, looked up): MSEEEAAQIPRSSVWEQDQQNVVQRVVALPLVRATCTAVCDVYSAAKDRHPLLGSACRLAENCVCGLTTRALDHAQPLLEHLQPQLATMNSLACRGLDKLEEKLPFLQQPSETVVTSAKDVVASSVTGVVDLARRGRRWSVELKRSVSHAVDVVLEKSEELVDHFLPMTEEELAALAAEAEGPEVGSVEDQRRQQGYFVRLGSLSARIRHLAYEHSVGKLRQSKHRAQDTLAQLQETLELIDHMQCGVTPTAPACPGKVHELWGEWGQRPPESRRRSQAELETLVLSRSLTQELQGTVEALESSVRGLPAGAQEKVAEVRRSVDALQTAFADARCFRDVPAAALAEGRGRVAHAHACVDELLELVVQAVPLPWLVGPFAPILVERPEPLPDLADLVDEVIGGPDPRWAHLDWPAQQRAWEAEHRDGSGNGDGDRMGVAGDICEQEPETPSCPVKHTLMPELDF
Target sequence (Q8WTS1 whole entry, looked up): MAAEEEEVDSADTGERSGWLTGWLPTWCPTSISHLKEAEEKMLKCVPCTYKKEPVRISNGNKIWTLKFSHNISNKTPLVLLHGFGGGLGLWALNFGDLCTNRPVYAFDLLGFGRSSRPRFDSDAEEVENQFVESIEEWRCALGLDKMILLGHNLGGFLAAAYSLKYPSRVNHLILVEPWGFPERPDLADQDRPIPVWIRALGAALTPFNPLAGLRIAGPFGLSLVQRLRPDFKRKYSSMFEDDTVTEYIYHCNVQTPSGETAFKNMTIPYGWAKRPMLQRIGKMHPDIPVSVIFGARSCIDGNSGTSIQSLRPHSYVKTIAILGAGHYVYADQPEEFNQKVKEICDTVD
MITF TRPM1 inh: inhibitors of MITF-driven TRPM1 promoter in melanoma cells. SK-MEL-5 TRPM1 promoter luciferase, 24 h. inhibition, % at 12.5 µM. 0.83% of 330,000 active;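 active = mean inhibition across replicates of 60% or more, whatever share of single replicates reaches that level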
PAX8 inh HTS: lowers PAX8-driven luciferase in RMG-I cells. RMG-I TPO-luciferase reporter, SteadyGlo, 24 h. inhibition, % at 12.6 µM. 1.2% of 360,000 active. AID 652154;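 active = mean replicate inhibition at least 60% with every replicate also reaching 60%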;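 note: luciferase light reporting Pax8 driven TPO promoter activity; plate controls were median of neutral control wells for no effect and mitoxantrone controls for full effect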
Shn3 3UTR inh: reduces Shn3 3'UTR luciferase signal in osteoblasts; 0.52% of 360,000 active; inhibition, % at 12.5 µM; AID 588674; Clone20 osteoblast Shn3 3'UTR firefly luciferase, 24 h;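 active = mean inhibition of at least 75% with every replicate also reaching 75%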;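 note: 0% = median of neutral control wells and 100% = pilot-screen positive control compound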
Numbers without * were called inactive; ? = inconclusive; nt = no result given. In the library only some 3% were active in any assay of this set; here they are far more common.

SMILES | Peg3 promoter | EWS-Fli inh | ABHD5-PLIN5 inh | MITF TRPM1 inh | PAX8 inh HTS | Shn3 3UTR inh
Cc1ccc(NC(=O)CSc2nc3c([nH]c4ccccc43)c(=O)n2C)cc1 | 54* | 11 | -9 | nt | 22 | 45
O=C(c1cn(-c2ccccc2)nc1-c1ccc(F)cc1)N1CCCCC1 | 5 | 24 | -1 | -13 | -1 | -12
CS(=O)(=O)N1CCCCN2[C@H](CO)[C@@H](c3ccc(Br)cc3)[C@@H]2C1 | nt | -10 | nt | nt | -2 | nt
C[C@H](CO)N1C[C@H](C)[C@H](CN(C)C)OCCCC[C@H](C)Oc2ccc(N(C)C)cc2C1=O | nt | -1 | nt | nt | -7 | nt
CCN(CC)c1ccc(/C=N/NC(=O)c2cccc(S(=O)(=O)N3CCOCC3)c2)c(O)c1 | 38 | 26 | 0 | 82* | ? | 89*
COc1ccc(O[C@@H]2O[C@H](COC(C)=O)[C@@H](OC(C)=O)[C@H](OC(C)=O)[C@H]2NC(C)=O)cc1 | 79* | 5 | -4 | 2 | 5 | 26
Oc1ccc(C[C@H]2CNC(=S)N2CC2CCCN2C[C@H](Cc2ccc(O)cc2)N2C[C@H](Cc3ccc(O)cc3)N(CC3CCCCCC3)C2=S)cc1 (stereo not given in full) | 54* | 42 | 5 | 72* | 99* | 72
COc1ccc(NC(=O)Cn2c(=O)n(-c3ccc(CC(=O)NCc4ccco4)cc3)c(=O)c3ccccc32)cc1 | 16 | 10 | 2 | 71* | 38 | 8
O=[N+]([O-])c1nn(-c2ccc3c(c2)OCCO3)n(O)c1=Nc1ccccc1 | 76* | 74* | -1 | 86* | 29 | 66
CN1CCN(c2ccc(S(=O)(=O)N3CCCCC3)cc2NC(=O)/C=C/c2ccc(OC(F)F)cc2)CC1 | 76* | 18 | 12 | -2 | 46 | -33
N#C/C(=C\c1ccc(F)c(Br)c1)C(=O)NC1CC1 | 6 | 4 | 2 | -1 | 7 | 10
O=C(O)c1ccc(NC2=C(Cl)C(=O)c3ccccc3C2=O)cc1 | 109* | ? | 3 | 96* | 83* | 95*
CCn1nc(C)c(CN2CCC(C(=O)Nc3cccc(-c4cccc(Cl)c4)c3)CC2)c1C | 68* | 25 | 16 | 54 | 26 | 6
C[C@@H]1CN([C@@H](C)CO)C(=O)c2cc(NS(=O)(=O)c3ccccc3)ccc2O[C@@H](C)CCCCO[C@H]1CN(C)C(=O)Cc1ccccc1 | nt | -2 | nt | nt | -5 | nt
OCC1(Cc2ccc(Cl)cc2)CCN(Cc2ccccc2F)CC1 | -2 | 3 | 8 | 0 | 4 | 16
CC1(C)CC(N2CCN(Cc3ccccc3)CC2)=CC(=[N+]2CCCCC2)C1 | 12 | 1 | 6 | 67* | 69* | 82
Oc1ccc(CN2CCCCC2)c2cccnc12 | -2 | 45 | -8 | 33 | nt | 79
COc1ccc(-c2sc3ccc(OC)cc3c2C#Cc2cncn2C)cc1 | 42 | -6 | 3 | -8 | 65* | -3
N#Cc1c(NCc2ccccc2)ccnc1NCc1cccnc1 | 20 | nt | 4 | 26 | 19 | 85*
CCOC(=O)c1sc(NC(=O)CN2C(=O)C3CC=CCC3C2=O)nc1C (stereo not given) | 89* | -5 | -7 | 1 | -14 | 7
O=Nc1c2cc(-c3ccccc3)[nH]nc-2c2ccccc12 | 10 | 63* | -1 | 27 | -86 | 6
Nc1nc2ccccc2n1/N=C/c1cccnc1 | -20 | nt | 7 | -2 | nt | 3
CO[C@H]1CN(C)C(=O)c2cc(NC(=O)c3cnccn3)ccc2OC[C@H](C)N(C)C[C@@H]1C | nt | -3 | nt | nt | nt | nt
C[C@@H]1CCCCO[C@@H](CN(C)C(=O)Nc2cccc3ccccc23)[C@H](C)CN([C@H](C)CO)C(=O)c2cc(NS(=O)(=O)c3ccccc3)ccc2O1 | nt | 13 | nt | nt | 80* | nt
COc1cc(O)c2c(c1)oc(=O)c1c3cc(O)c(O)cc3oc21 | nt | 56* | nt | nt | 20 | nt
SMILES | Peg3 promoter | EWS-Fli inh | ABHD5-PLIN5 inh | MITF TRPM1 inh | PAX8 inh HTS | Shn3 3UTR inh
C/C=C/c1ccc([C@H]2[C@@H](CO)N3C(=O)CN(S(=O)(=O)c4cccc(F)c4)C[C@H]23)cc1 | nt | 17 | nt | nt | nt | nt
C[C@H](CO)N1C[C@H](C)[C@@H](CN(C)S(=O)(=O)c2ccc(Cl)cc2)OCCCC[C@H](C)Oc2ccc(NS(=O)(=O)c3cccs3)cc2C1=O | nt | 18 | nt | nt | 80* | nt
N#Cc1ccccc1NC1=CC(=O)CCC1 | 3 | nt | 18 | 10 | nt | -10
C[C@@H]1CN([C@H](C)CO)C(=O)c2cc(/C=C/c3ccccc3)cnc2O[C@@H]1CN(C)C(=O)C1CC1 | nt | -14 | nt | nt | 74* | nt
CCCCCCCOC(=O)C[N+](C)(C)CCOC1CC2CCC1(C)C2(C)C (stereo not given) | 99* | 67* | 9 | 94* | 46 | 85*
COC(=O)c1ccc(OCC2c3cc(OC)c(OC)cc3CCN2C(C)=O)cc1 (stereo not given) | 12 | 1 | 0 | -2 | 3 | 17
COc1cccc(S(=O)(=O)N2CCC3(CC2)CN[C@@H](CO)c2[nH]c4cc(OC)ccc4c23)c1 | nt | -2 | nt | nt | nt | nt
COc1ccc(CN(C)C[C@H]2Oc3ccc(NC(=O)CCN4CCOCC4)cc3C(=O)N([C@@H](C)CO)C[C@@H]2C)cc1 | nt | 0 | nt | nt | 5 | nt
Clc1ccc(C2Nc3cccc4cccc(c34)N2)c(Cl)c1 | 11 | 2 | 13 | 8 | 16 | 12
COc1ccc(Cl)c2sc(N(CCN(C)C)C(=O)CCS(=O)(=O)c3ccc(C)cc3)nc12 | 18 | 9 | 4 | 5 | 5 | -4
Cc1ccc(S(=O)(=O)N2CCOCC2)cc1NC(=O)COc1ccc(C(=O)c2ccccc2)cc1 | 61* | 6 | 1 | 6 | 19 | 13
CS(=O)(=O)c1ccc(C(=O)OCC(=O)NC23CC4CC(CC(C4)C2)C3)cc1[N+](=O)[O-] | 100* | nt | 5 | 45 | 53 | 68
COc1ccc(-c2csc3ncnc(Cl)c23)cc1 | 3 | 16 | 5 | 0 | -16 | -16
O=c1[nH]c(/C=C/c2ccc(Br)cc2)nc2ccccc12 | -267 | -50 | 4 | -65 | -125 | -112
CN1C(=O)N(C)N(Cc2ccccc2)C(=O)N1Cc1ccccc1 | nt | 0 | nt | nt | 16 | nt
COc1ccc(OC)c(-c2nnc3n2N=C(c2ccc(OC)c(OC)c2)CS3)c1 | -11 | 56* | 6 | 50 | 53 | 17
COc1cccc(/C=N/Nc2nccnc2Cl)c1O | 53* | -40 | -6 | 59 | ? | 86*

Assay outcomes deposited in PubChem BioAssay by several laboratories.
